Out of some 5,500 compounds screened, about 2,000 (36%) were called active. Not shown: some 18% with an inconclusive outcome. No stated cut-off is given here; in the data, active means normalized growth mostly below about 0.91 (no sharp cut-off); inconclusive means no clear call, values can overlap the other calls; inactive means mostly above about 0.92. Some of the results follow.
Experiment: chemical genetic growth profiling, strain panel (AID 1159580);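 further: tested at 20 µM; growth read once vehicle control cultures reached saturation at 30 °C; 1 = growth at the plate median or of vehicle wells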
Settings: S. cerevisiae deletion strains, growth OD

Measured: normalized growth

COc1cc(CC(=O)O)ccc1O
inactive: locus YAL013W, strain DEP1, stronger effect = lower value 1 | locus YAL040C, strain CLN3, stronger effect = lower value 1.07 | locus YCL061C, strain MRC1 (second series), stronger effect = lower value 0.989 | locus YDR150W, strain NUM1, stronger effect = lower value 0.992 | locus YDR363W, strain ESC2, stronger effect = lower value 0.982 | locus YER002W, strain NOP16, stronger effect = lower value 0.97 | locus YGR078C, strain PAC10, stronger effect = lower value 0.986 | locus YMR307W, strain GAS1, stronger effect = lower value 1.01 | locus YNL175C, strain NOP13, stronger effect = lower value 0.967 | locus YNL197C, strain WHI3, stronger effect = lower value 0.977 | locus YNL224C, strain SQS1, stronger effect = lower value 0.985 | locus YNL322C, strain KRE1, stronger effect = lower value 0.987 | locus YOR083W, strain WHI5 (second series), stronger effect = lower value 0.942 | locus YPL055C, strain LGE1, stronger effect = lower value 0.995 | locus YPL241C, strain CIN2, stronger effect = lower value 0.991

C=CCc1ccc(OC)cc1
inactive: locus YAL021C, strain ccr4, stronger effect = lower value 0.982 | locus YAL026C, strain drs2, stronger effect = lower value 1.03 | locus YAL030W, strain snc1, stronger effect = lower value 1 | locus YBL061C, strain skt5, stronger effect = lower value 1.01 | locus YBR009C, strain hhf1, stronger effect = lower value 1.01 | locus YBR023C, strain chs3, stronger effect = lower value 1.01 | locus YBR171W, strain sec66, stronger effect = lower value 1.01 | locus YBR231C, strain swc5, stronger effect = lower value 1.02 | locus YBR279W, strain paf1, stronger effect = lower value 0.995 | locus YCL011C, strain gbp2, stronger effect = lower value 0.988 | locus YCL016C, strain dcc1, stronger effect = lower value 1 | locus YCL069W, strain vba3, stronger effect = lower value 0.999 | locus YCR088W, strain abp1, stronger effect = lower value 1.01 | locus YDL005C, strain med2, stronger effect = lower value 1.02 | locus YDL040C, strain nat1, stronger effect = lower value 0.999 | locus YDR001C, strain nth1, stronger effect = lower value 1 | locus YDR069C, strain doa4, stronger effect = lower value 1.01 | locus YDR137W, strain rgp1, stronger effect = lower value 0.994 | locus YDR159W, strain sac3, stronger effect = lower value 1.06 | locus YDR195W, strain ref2 1 | locus YDR297W, strain sur2, stronger effect = lower value 1.04 | locus YDR334W, strain swr1, stronger effect = lower value 1.01 | locus YDR335W, strain msn5, stronger effect = lower value 0.996 | locus YDR392W, strain spt3, stronger effect = lower value 0.919 | locus YEL003W, strain gim4, stronger effect = lower value 1.01 | locus YEL037C, strain rad23, stronger effect = lower value 1.01 | locus YEL061C, strain CIN8 (second series), stronger effect = lower value 0.995 | locus YER015W, strain faa2, stronger effect = lower value 1.01 | locus YER016W, strain bim1, stronger effect = lower value 1.01 | locus YER111C, strain swi4, stronger effect = lower value 1 | locus YER155C, strain BEM2 (second series), stronger effect = lower value 1.04 | locus YFR010W, strain ubp6, stronger effect = lower value 1.03 | locus YGL167C, strain pmr1, stronger effect = lower value 1.01 | locus YGL173C, strain kem1, stronger effect = lower value 1.03 | locus YGL227W, strain vid30, stronger effect = lower value 1.01 | locus YGL240W, strain doc1, stronger effect = lower value 1.02 | locus YGL253W, strain hxk2, stronger effect = lower value 1.02 | locus YHR013C, strain ard1, stronger effect = lower value 1.01 | locus YHR027C, strain rpn1, stronger effect = lower value 1.01 | locus YHR030C, strain SLT2, stronger effect = lower value 1 | locus YHR079C, strain IRE1, stronger effect = lower value 0.989 | locus YHR142W, strain chs7, stronger effect = lower value 0.992 | locus YJL092W, strain hpr5, stronger effect = lower value 1.01 | locus YJL095W, strain BCK1 (second series), stronger effect = lower value 1.01 | locus YJL095W, strain BCK1, stronger effect = lower value 0.995 | locus YJL115W, strain asf1, stronger effect = lower value 1.01 | locus YJL129C, strain trk1, stronger effect = lower value 1.03 | locus YJL154C, strain vps35, stronger effect = lower value 1 | locus YJL164C, strain tpk1, stronger effect = lower value 0.98 | locus YJL166W, strain qcr8, stronger effect = lower value 1.01 | locus YJL187C, strain SWE1, stronger effect = lower value 0.997 | locus YJR066W, strain TOR1, stronger effect = lower value 0.939 | locus YKL160W, strain elf1, stronger effect = lower value 0.979 | locus YKR026C, strain gcn3, stronger effect = lower value 1.01 | locus YKR091W, strain srl3, stronger effect = lower value 1 | locus YLL001W, strain dnm1, stronger effect = lower value 0.996 | locus YLL026W, stronger effect = lower value 1.02 | locus YLL041C, strain sdh2, stronger effect = lower value 1 | locus YLR027C, strain aat2, stronger effect = lower value 1.02 | locus YLR113W, strain HOG1, stronger effect = lower value 0.992 | locus YLR221C, strain rsa3, stronger effect = lower value 1.03 | locus YLR258W, strain gsy2, stronger effect = lower value 0.999 | locus YLR262C, strain YPT6 (second series), stronger effect = lower value 0.992 | locus YLR320W, strain mms22, stronger effect = lower value 1.03 | locus YLR342W, strain FKS1, stronger effect = lower value 1.01 | locus YLR357W, strain rsc2, stronger effect = lower value 1.01 | locus YLR370C, strain arc18, stronger effect = lower value 0.995 | locus YLR384C, strain iki3, stronger effect = lower value 1.01 | locus YML120C, strain ndi1, stronger effect = lower value 0.986 | locus YMR058W, strain fet3, stronger effect = lower value 1.02 | locus YMR125W, strain sto1, stronger effect = lower value 0.967 | locus YMR129W, stronger effect = lower value 1.02 | locus YMR205C, strain PFK2, stronger effect = lower value 0.999 | locus YMR231W, strain pep5, stronger effect = lower value 1.01 | locus YNL071W, strain lat1, stronger effect = lower value 0.991 | locus YNL183C, strain NPR1, stronger effect = lower value 0.909 | locus YNL209W, strain ssb2, stronger effect = lower value 0.992 | locus YNL248C, strain rpa49, stronger effect = lower value 0.952 | locus YNL322C, strain KRE1 (second series), stronger effect = lower value 1 | locus YNR049C, strain mso1, stronger effect = lower value 1 | locus YOR001W, strain rrp6, stronger effect = lower value 1.02 | locus YOR070C, strain gyp1, stronger effect = lower value 1.02 | locus YOR080W, strain dia2, stronger effect = lower value 1.02 | locus YOR083W, strain WHI5, stronger effect = lower value 0.974 | locus YOR106W, strain vam3, stronger effect = lower value 0.988 | locus YOR231W, strain MKK1, stronger effect = lower value 1 | locus YOR265W, strain rbl2, stronger effect = lower value 1 | locus YOR270C, strain vph1, stronger effect = lower value 1.04 | locus YOR290C, strain snf2, stronger effect = lower value 0.956 | locus YPL051W, strain arl3, stronger effect = lower value 1.01 | locus YPL078C, strain atp4, stronger effect = lower value 0.96 | locus YPL106C, strain sse1, stronger effect = lower value 1 | locus YPL240C, strain hsp82, stronger effect = lower value 1.02 | locus YPL256C, strain CLN2, stronger effect = lower value 1
